From the supplement of paper PMC8728848
Many of the other results were omitted from the sample, so the strongest signals are more common in it than they were.

Tests used:
Assay in all cases: glycan array binding signal (z-score within array); higher = stronger binding
Details in all cases: glycan notation: IUPAC condensed, linker removed
[1] = target: Gal6S(b1-4)GlcNAc6S
How it was run: (§1)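 Glycan array data were curated from 3228 arrays in the Consortium for Functional Glycomics database and kept only where the protein sequence was available. Glycan names were converted to IUPAC-condensed notation, and columns mapping to the same glycan were averaged. The binding signal is a within-array Z-score, averaged across arrays of the same protein sequence at different concentrations or buffers and across linkers. Negative Z-scores can be read as non-binding.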

[2] = target: GalNAc(b1-3)Gal(a1-6)Gal(b1-4)Glc
How it was run: as §1

[3] = target: GalNAc3S(b1-4)GlcNAc3S
How it was run: as §1

[4] = target: Glc(a1-4)Glc(a1-4)Glc(a1-4)Glc
How it was run: as §1

[5] = target: Glc(a1-6)Glc(a1-6)Glc(a1-6)Glc
How it was run: as §1

[6] = target: GlcA(b1-6)Gal
How it was run: as §1

[7] = target: GlcNAc(b1-3)Gal
How it was run: as §1

[8] = target: GlcNAc(b1-3)Gal(b1-4)GlcNAc(b1-2)Man(a1-3)[GlcNAc(b1-3)Gal(b1-4)GlcNAc(b1-2)Man(a1-6)]Man(b1-4)GlcNAc(b1-4)GlcNAc
How it was run: as §1

[9] = target: GlcNAc(b1-3)Gal(b1-4)GlcNAc(b1-3)Gal(b1-4)GlcNAc(b1-2)Man(a1-3)[GlcNAc(b1-3)Gal(b1-4)GlcNAc(b1-3)Gal(b1-4)GlcNAc(b1-2)Man(a1-6)]Man(b1-4)GlcNAc(b1-4)GlcNAc
How it was run: as §1

[10] = target: GlcNAc(b1-3)Gal(b1-4)GlcNAc(b1-6)[GlcNAc(b1-3)]Gal(b1-4)GlcNAc
How it was run: as §1

[11] = target: Man(a1-2)Man(a1-2)Man(a1-3)Man
How it was run: as §1

[12] = target: Man(a1-3)[Man(a1-6)]Man(a1-6)[Man(a1-3)]Man
How it was run: as §1

[13] = target: Man(a1-3)[Man(a1-6)]Man(a1-6)[Man(a1-3)]Man(b1-4)GlcNAc(b1-4)GlcNAc
How it was run: as §1

[14] = target: Man(a1-3)[Man(a1-6)]Man(b1-4)GlcNAc(b1-4)[Fuc(a1-6)]GlcNAc
How it was run: as §1

[15] = target: Man(a1-6)Man
How it was run: as §1

[16] = target: Neu5Ac(a2-3)Gal(b1-3)[Fuc(a1-4)]GlcNAc(b1-3)Gal(b1-3)[Fuc(a1-4)]GlcNAc
How it was run: as §1

[17] = target: Neu5Ac(a2-3)Gal(b1-3)[Fuc(a1-4)]GlcNAc(b1-3)Gal(b1-4)[Fuc(a1-3)]GlcNAc
How it was run: as §1

[18] = target: Neu5Ac(a2-3)Gal(b1-4)GlcNAc(b1-2)Man(a1-3)[Neu5Ac(a2-3)Gal(b1-4)GlcNAc(b1-2)Man(a1-6)]Man(b1-4)GlcNAc(b1-4)[Fuc(a1-6)]GlcNAc
How it was run: as §1

[19] = target: Neu5Ac(a2-3)Gal(b1-4)GlcNAc(b1-3)Gal(b1-4)GlcNAc(b1-3)Gal(b1-4)GlcNAc(b1-2)Man(a1-3)[Neu5Ac(a2-3)Gal(b1-4)GlcNAc(b1-3)Gal(b1-4)GlcNAc(b1-3)Gal(b1-4)GlcNAc(b1-2)Man(a1-6)]GalNAc
How it was run: as §1

[20] = target: Neu5Ac(a2-3)Gal(b1-4)GlcNAc(b1-3)Gal(b1-4)[Fuc(a1-3)]GlcNAc
How it was run: as §1

[21] = target: Neu5Ac(a2-3)Gal6S(b1-4)GlcNAc
How it was run: as §1

[22] = target: Neu5Ac(a2-6)Gal(b1-4)GlcNAc(b1-3)Gal(b1-4)GlcNAc(b1-3)Gal(b1-4)GlcNAc(b1-2)Man(a1-3)[Neu5Ac(a2-6)Gal(b1-4)GlcNAc(b1-3)Gal(b1-4)GlcNAc(b1-3)Gal(b1-4)GlcNAc(b1-2)Man(a1-6)]GalNAc
How it was run: as §1

[23] = target: Neu5Ac(a2-6)Gal(b1-4)GlcNAc(b1-3)Gal(b1-4)[Fuc(a1-3)]GlcNAc(b1-3)Gal(b1-4)[Fuc(a1-3)]GlcNAc
How it was run: as §1

[24] = target: Neu5Ac(a2-6)Gal(b1-4)GlcNAc6S
How it was run: as §1

[25] = target: Neu5Gc(a2-3)Gal(b1-4)GlcNAc(b1-3)Gal(b1-4)GlcNAc(b1-2)Man(a1-3)[Neu5Gc(a2-3)Gal(b1-4)GlcNAc(b1-3)Gal(b1-4)GlcNAc(b1-2)Man(a1-6)]Man(b1-4)GlcNAc(b1-4)GlcNAc
How it was run: as §1

B1: EULS2 M2 (Oryza sativa) (protein)
chain: MVYCRANPNYAMTARNGAVVLAPANPKDEYQHWIKDMRWSTSIKDEEGYPAFALVNKATGQAIKHSLGQSHPVRLVPYNPEVMDESVLWTESRDVGNGFRCIRMVNNIYLNFDAFHGDKYHGGVRDGTDIVLWKLCEGDSQRWKIQPYYILEQKLISEEDLNSAVDHHHHHH
[1]
  glycan array binding signal (z-score): 2.72
[2]
  glycan array binding signal (z-score): 0.855
[3]
  glycan array binding signal (z-score): 0.228
[4]
  glycan array binding signal (z-score): -0.217
[5]
  glycan array binding signal (z-score): -0.066
[6]
  glycan array binding signal (z-score): 0.412
[7]
  glycan array binding signal (z-score): -0.404
[8]
  glycan array binding signal (z-score): -0.176
[9]
  glycan array binding signal (z-score): 0.163
[10]
  glycan array binding signal (z-score): -0.388
[11]
  glycan array binding signal (z-score): -0.332
[12]
  glycan array binding signal (z-score): 7.3
[13]
  glycan array binding signal (z-score): 3.29
[14]
  glycan array binding signal (z-score): 0.966
[15]
  glycan array binding signal (z-score): 5.83
[16]
  glycan array binding signal (z-score): 0.084
[17]
  glycan array binding signal (z-score): -0.548
[18]
  glycan array binding signal (z-score): -0.323
[19]
  glycan array binding signal (z-score): -0.26
[20]
  glycan array binding signal (z-score): -0.328
[21]
  glycan array binding signal (z-score): -0.449
[22]
  glycan array binding signal (z-score): 0.058
[23]
  glycan array binding signal (z-score): -0.268
[24]
  glycan array binding signal (z-score): -0.389
[25]
  glycan array binding signal (z-score): 0.09
